In PubChem BioAssay (Tox21):
Records with an inconclusive call do not appear. Activity calls are given as the source filed them. Unless noted, the call rests on the fitted dose curve; in most records, active means well fitted curve in the direction sought with a large enough effect in the repeat runs; inconclusive means weak or mixed curves; inactive means no such curve, though single readings can be large; an effect the other way counts as inactive or inconclusive.

Assays:
[1] = target: Estrogen receptor beta (Homo sapiens) (UniProt Q92731); assay: qHTS assay to identify small molecule agonists of the estrogen receptor beta (ER-beta) signaling pathway (AID 1259377; active means well fitted activation curve with a large enough effect in the signal ratio in the repeat runs, not every such curve was filed as active; the % refers to the signal ratio; further: potency means the concentration at half of the fitted maximal effect)
Estrogen receptor beta (Homo sapiens), sequence (Q92731 whole entry, looked up, the tested form may be a part): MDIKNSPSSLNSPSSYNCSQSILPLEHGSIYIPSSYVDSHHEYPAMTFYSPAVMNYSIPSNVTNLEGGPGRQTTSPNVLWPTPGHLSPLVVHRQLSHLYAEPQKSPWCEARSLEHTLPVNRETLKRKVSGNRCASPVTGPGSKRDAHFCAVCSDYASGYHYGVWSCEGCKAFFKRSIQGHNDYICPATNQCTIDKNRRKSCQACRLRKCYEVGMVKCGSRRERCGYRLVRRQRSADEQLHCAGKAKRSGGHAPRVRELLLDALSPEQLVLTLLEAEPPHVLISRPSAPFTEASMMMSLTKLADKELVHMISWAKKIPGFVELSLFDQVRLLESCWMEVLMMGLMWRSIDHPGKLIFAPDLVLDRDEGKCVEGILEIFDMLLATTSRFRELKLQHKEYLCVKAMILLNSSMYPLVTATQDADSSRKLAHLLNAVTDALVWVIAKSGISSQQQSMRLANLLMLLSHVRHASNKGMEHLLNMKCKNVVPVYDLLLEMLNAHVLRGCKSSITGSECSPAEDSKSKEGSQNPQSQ
Method in brief: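 Agonist mode cell assay in GripTite HEK293T cells expressing an ER-beta fusion that drives beta-lactamase from an Upstream Activator Sequence; 16 hr compound exposure at 37C, then 2 h LiveBLAzer B/G FRET substrate at room temperature, fluorescence read-out.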

[2] = target: Estrogen receptor beta (Homo sapiens) (UniProt Q92731); assay: qHTS assay to identify small molecule antagonists of the estrogen receptor beta (ER-beta) signaling pathway (AID 1259378; active means well fitted inhibition curve with a large enough effect in the signal ratio in the repeat runs, not every such curve was filed as active; the % refers to the signal ratio; further: potency means the concentration at half of the fitted maximal effect)
Method in brief: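 ER-beta-UAS-bla HEK293T cells in 2% charcoal-stripped FBS medium treated with compound plus 1nM final 17-beta-estradiol for 16 hr at 37C. Beta-lactamase reporter read by FRET substrate fluorescence after 2 hours at room temperature.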

[3] = qHTS assay to identify small molecule agonists of the androgen receptor (AR) signaling pathway in the presence of an antagonist - cell viability counter screen (AID 1259379); further: nearly all actives have a fitted effect of over 25% in size; further: potency means the concentration at half of the fitted maximal effect;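 on activity change, negative = cytotoxicity: MDA-kb2 human breast cancer cells carrying an MMTV luciferase reporter; series mostly up to about 92 µM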
Method in brief: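 Cytotoxicity counter-screen run in the same wells as the nilutamide-challenged (3.0 µM final) AR agonist assay in MDA-kb2 cells. Compounds tested at 15 concentrations for 16 h, 37 °C without CO2; CellTiter-Fluor fluorescence read.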

[4] = qHTS assay to identify small molecule agonists of the estrogen receptor beta (ER-beta) signaling pathway - cell viability counter screen (AID 1259380); further: nearly all actives have a fitted effect of over 30% in size; further: potency means the concentration at half of the fitted maximal effect
Method in brief: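 Cell viability counter screen: CellTiter-Glo luminescence (30 min, room temperature) measured in the same wells as the beta-lactamase readout, after 16 hr compound exposure at 37C of ER-beta-bla HEK293T cells in 2% charcoal-stripped FBS medium.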

[5] = qHTS assay to identify small molecule antagonists of the estrogen receptor beta (ER-beta) signaling pathway - cell viability counter screen (AID 1259382); further: series mostly up to about 92 µM; nearly all actives have a fitted effect of over 55% in size
Method in brief: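 Cytotoxicity was measured in the same wells by CellTiter-Glo luminescence after 30 min at room temperature. Cells were ER-beta-bla HEK293T in charcoal-stripped serum, given compound together with 1 nM E2 and incubated 16 h at 37C.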

[6] = target: Estrogen receptor (Homo sapiens) (UniProt P03372); assay: qHTS assay to identify small molecule agonists of the estrogen receptor alpha (ER-alpha) signaling pathway in the presence of an antagonist (AID 1259383; calls by dose curve; further: nearly all actives have a fitted effect of over 15% in size; further: potency means the concentration at half of the fitted maximal effect; on activation: top concentration of the series differs between compounds)
Estrogen receptor (Homo sapiens), sequence (P03372 whole entry, looked up): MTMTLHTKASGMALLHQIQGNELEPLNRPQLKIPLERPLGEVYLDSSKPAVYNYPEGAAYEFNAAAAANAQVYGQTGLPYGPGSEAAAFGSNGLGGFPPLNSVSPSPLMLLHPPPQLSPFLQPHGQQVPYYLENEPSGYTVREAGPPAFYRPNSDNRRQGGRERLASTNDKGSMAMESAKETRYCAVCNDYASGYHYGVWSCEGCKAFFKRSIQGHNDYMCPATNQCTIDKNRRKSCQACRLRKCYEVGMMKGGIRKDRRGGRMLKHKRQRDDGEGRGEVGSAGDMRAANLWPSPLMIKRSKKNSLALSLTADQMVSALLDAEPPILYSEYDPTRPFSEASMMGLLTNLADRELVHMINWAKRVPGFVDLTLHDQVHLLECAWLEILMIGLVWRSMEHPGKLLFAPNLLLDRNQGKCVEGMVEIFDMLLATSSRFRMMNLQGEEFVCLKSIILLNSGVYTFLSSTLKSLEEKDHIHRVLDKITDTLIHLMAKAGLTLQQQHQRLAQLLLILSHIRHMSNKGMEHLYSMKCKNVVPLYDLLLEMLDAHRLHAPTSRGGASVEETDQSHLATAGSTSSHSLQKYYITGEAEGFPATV
Method in brief: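 Agonist-mode confirmation run in the presence of 10.0nM (final) ICI-182,780 antagonist. The reporter was ERE-driven luciferase in VM7Luc4E2 cells, grown in charcoal-stripped serum. Cells were exposed to 15-concentration compound series for 22hr, then ONE-Glo luminescence was read.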

[7] = qHTS assay to identify small molecule agonists or antagonists of the thyroid stimulating hormone receptor (TSHR) signaling pathway - wild type cell line counter screen (AID 1259384; calls by dose curve)
Method in brief: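 Wild-type Hek293 cells, 800/well, 18 h at 37C, then compound with Ro20-1724 for 30 min RT. cAMP by HTRF (cAMP-d2/anti-cAMP cryptate), 1 h RT, fluorescence read. 15 concentrations, triplicates.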

[8] = target: Androgen receptor (Homo sapiens) (UniProt P10275); assay: qHTS assay to identify small molecule agonists of the androgen receptor (AR) signaling pathway in the presence of an antagonist (AID 1259381; calls by dose curve; further: nearly all actives have a fitted effect of over 15% in size)
Androgen receptor (Homo sapiens), sequence (P10275 whole entry, looked up): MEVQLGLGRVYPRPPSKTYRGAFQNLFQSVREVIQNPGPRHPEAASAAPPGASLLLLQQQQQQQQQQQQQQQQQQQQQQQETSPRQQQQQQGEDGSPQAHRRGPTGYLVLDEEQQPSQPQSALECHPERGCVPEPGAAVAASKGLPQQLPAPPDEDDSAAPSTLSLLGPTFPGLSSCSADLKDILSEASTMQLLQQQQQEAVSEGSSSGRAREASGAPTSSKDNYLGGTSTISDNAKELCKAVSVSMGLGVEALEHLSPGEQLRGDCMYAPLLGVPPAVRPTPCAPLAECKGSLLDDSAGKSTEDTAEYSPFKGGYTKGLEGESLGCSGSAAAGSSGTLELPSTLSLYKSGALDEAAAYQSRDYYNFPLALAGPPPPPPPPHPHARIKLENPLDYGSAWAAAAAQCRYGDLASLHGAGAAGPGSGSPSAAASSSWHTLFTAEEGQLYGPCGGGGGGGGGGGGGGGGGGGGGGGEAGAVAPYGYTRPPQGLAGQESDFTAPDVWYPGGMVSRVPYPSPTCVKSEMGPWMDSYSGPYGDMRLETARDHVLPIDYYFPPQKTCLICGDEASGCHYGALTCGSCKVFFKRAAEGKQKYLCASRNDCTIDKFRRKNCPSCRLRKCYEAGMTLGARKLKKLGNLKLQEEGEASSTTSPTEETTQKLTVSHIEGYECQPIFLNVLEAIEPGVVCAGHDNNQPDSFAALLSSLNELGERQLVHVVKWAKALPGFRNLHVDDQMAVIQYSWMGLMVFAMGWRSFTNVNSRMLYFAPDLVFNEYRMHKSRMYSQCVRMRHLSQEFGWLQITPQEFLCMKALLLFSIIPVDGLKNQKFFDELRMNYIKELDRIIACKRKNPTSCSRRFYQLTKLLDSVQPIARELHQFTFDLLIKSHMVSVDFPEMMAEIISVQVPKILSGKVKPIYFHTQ
Method in brief: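 Agonist-mode confirmation run against 3.0 uM final nilutamide: compounds titrated at 15 concentrations onto MDA-kb2 MMTV-luciferase reporter cells. Luminescence measured with ONE-Glo following 16 hr incubation, 37C, 0% CO2.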

[9] = target: Thyrotropin receptor (Homo sapiens) (UniProt P16473); assay: qHTS assay to identify small molecule antagonists of the thyroid stimulating hormone receptor (TSHR) signaling pathway (AID 1259385; calls by dose curve; further: nearly all actives have a fitted effect of over 20% in size)
Thyrotropin receptor (Homo sapiens), sequence (P16473 whole entry, looked up): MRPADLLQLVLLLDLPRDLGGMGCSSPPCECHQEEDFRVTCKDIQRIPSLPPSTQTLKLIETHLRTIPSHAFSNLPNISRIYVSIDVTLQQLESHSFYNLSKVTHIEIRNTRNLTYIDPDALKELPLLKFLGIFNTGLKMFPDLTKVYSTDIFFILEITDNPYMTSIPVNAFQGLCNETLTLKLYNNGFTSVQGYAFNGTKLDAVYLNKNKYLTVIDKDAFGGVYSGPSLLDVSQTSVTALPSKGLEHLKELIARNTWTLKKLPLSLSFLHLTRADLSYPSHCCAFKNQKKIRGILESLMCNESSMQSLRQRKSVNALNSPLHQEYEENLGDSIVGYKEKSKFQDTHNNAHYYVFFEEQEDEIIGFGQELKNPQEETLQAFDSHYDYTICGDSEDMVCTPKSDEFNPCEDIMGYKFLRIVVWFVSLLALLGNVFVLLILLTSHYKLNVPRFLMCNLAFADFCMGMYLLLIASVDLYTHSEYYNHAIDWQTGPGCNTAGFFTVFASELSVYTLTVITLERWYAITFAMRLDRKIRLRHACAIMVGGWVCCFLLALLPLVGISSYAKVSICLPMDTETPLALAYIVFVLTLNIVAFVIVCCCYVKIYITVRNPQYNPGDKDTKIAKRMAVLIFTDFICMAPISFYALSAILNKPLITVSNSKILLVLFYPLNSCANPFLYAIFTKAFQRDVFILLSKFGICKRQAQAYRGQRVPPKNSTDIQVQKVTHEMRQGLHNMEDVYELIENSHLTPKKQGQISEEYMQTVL
Method in brief: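 TSHR-HEK293 cells (800/well) plated 18 h, then compounds with Ro20-1724 and TSH at 1.5 ng/mL final, 30 min at room temperature. cAMP quantified by HTRF (cAMP-d2/anti-cAMP-cryptate, 1 h); 15 concentrations in triplicate.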

[10] = qHTS assay to identify small molecule agonists of the estrogen receptor alpha (ER-alpha) signaling pathway in the presence of an antagonist - cell viability counter screen (AID 1259386); further: nearly all actives have a fitted effect of over 30% in size; further: potency means the concentration at half of the fitted maximal effect; on activity change, negative = cytotoxicity: series mostly up to about 92 µM
Method in brief: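 Compounds tested at 15 concentrations for 22 h at 37C alongside 10.0nM (final) ICI-182,780 antagonist, in VM7Luc4E2 cells grown in phenol red-free, charcoal-stripped medium. Viability read by CellTiter-Fluor fluorescence after 1 h reagent incubation.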
On the % scale 0 is the no-effect control and ±100 the full control effect.

c1ccc(CNCCNCc2ccccc2)cc1
inactive: Potency [1] | Potency [3] | Potency [4] | Potency [5] | Potency [6] | Potency [7]
active: Potency [2] 10.6 µM

COc1ccc(C(=O)c2ccc(OC)cc2O)c(O)c1
active: Potency [1] 48.9 µM | Potency [6] 8.7 µM
inactive: Potency [2] | Potency [3] | Potency [4] | Potency [8] | Potency [5] | Potency [7] | Potency [9] | Potency [10]

O=[N+]([O-])c1ccc2[nH]ncc2c1
inactive: Potency [1] | Potency [2] | Potency [3] | Potency [4] | Potency [5] | Potency [6] | Potency [7] | Potency [9]

O=C(O)c1ccc(S(=O)(=O)O)cc1C(=O)O
inactive: Potency [1] | Potency [2] | Potency [3] | Potency [4] | Potency [5] | Potency [6] | Potency [7] | Potency [9]

c1cc(CCCc2ccncc2)ccn1
inactive: Potency [1] | Potency [2] | Potency [3] | Potency [4] | Potency [5] | Potency [6] | Potency [7] | Potency [9] | Potency [10]

NCCCN1CCOCC1
inactive: Potency [1] | Potency [2] | Potency [3] | Potency [4] | Potency [8] | Potency [5] | Potency [6] | Potency [7] | Potency [9] | Potency [10]

O=[N+]([O-])c1ccc(NCCO)c(OCCO)c1
active: Potency [3] 54.5 µM | Potency [10] 27.3 µM
inactive: Potency [1] | Potency [2] | Potency [4] | Potency [8] | Potency [5] | Potency [9]

CCN(CC)CCNC(=O)c1cc(Br)c(N)cc1OC
inactive: Potency [1] | Potency [2] | Potency [3] | Potency [4] | Potency [5] | Potency [6] | Potency [7] | Potency [9] | Potency [10]

CCO[C@H](Cc1ccc(OCCc2ccc(OS(C)(=O)=O)cc2)cc1)C(=O)O
inactive: Potency [1] | Potency [2] | Potency [3] | Potency [4] | Potency [8] | Potency [5] | Potency [6] | Potency [10]

CCOC(=O)COC(=O)c1cc(Oc2ccc(C(F)(F)F)cc2Cl)ccc1[N+](=O)[O-]
inactive: Potency [1] | Potency [2] | Potency [3] | Potency [4] | Potency [8] | Potency [5] | Potency [7] | Potency [9] | Potency [10]

CCOC(=O)c1cccnc1
inactive: Potency [1] | Potency [2] | Potency [3] | Potency [4] | Potency [5] | Potency [6] | Potency [7] | Potency [9] | Potency [10]

CCOC(=O)C(=O)CCc1ccccc1
inactive: Potency [1] | Potency [2] | Potency [3] | Potency [4] | Potency [8] | Potency [5] | Potency [6]

CCOc1ccc(O)cc1
inactive: Potency [1] | Potency [2] | Potency [3] | Potency [4] | Potency [5] | Potency [6] | Potency [7] | Potency [9] | Potency [10]

CN1CCN(C(c2ccccc2)c2ccccc2)CC1
inactive: Potency [1] | Potency [2] | Potency [3] | Potency [4] | Potency [8] | Potency [5] | Potency [6] | Potency [7] | Potency [9] | Potency [10]

OC[C@H]1O[C@@H](OCCc2ccc(O)cc2)[C@H](O)[C@@H](O)[C@@H]1O
inactive: Potency [1] | Potency [2] | Potency [3] | Potency [4] | Potency [5] | Potency [6]

CC(CC=O)c1ccccc1 (stereo unspecified)
inactive: Potency [1] | Potency [2] | Potency [3] | Potency [4] | Potency [5] | Potency [6] | Potency [7] | Potency [9] | Potency [10]

COc1ccc(C(=O)N2CCN(CC(=O)N3CCOCC3)CC2)cc1
inactive: Potency [1] | Potency [2] | Potency [3] | Potency [4] | Potency [5] | Potency [6] | Potency [7] | Potency [9] | Potency [10]

OCCNCc1ccccc1
inactive: Potency [1] | Potency [2] | Potency [3] | Potency [4] | Potency [8] | Potency [5] | Potency [6] | Potency [10]

CN1Cc2cc(C(=O)N3CCC(C4CCNCC4)CC3)ccc2NC(CC(=O)O)C1=O (stereo unspecified)
inactive: Potency [1] | Potency [2] | Potency [3] | Potency [4] | Potency [5] | Potency [6] | Potency [7] | Potency [9] | Potency [10]

CCCCCCCCCCCCCCCCOS(=O)(=O)O
inactive: Potency [1] | Potency [2] | Potency [3] | Potency [8] | Potency [6] | Potency [7] | Potency [10]
active: Potency [4] 33.5 µM

Cc1[nH]c(C)c(Cl)c(=O)c1Cl
inactive: activation [1] 0.451% [at 19 µM] | activity, negative = inhibition [2] 9.97% [at 19 µM] | activity change, negative = cytotoxicity [3] 0.0878% [at 19 µM] | activity change, negative = cytotoxicity [4] 2.64% [at 19 µM] | activity change, negative = cytotoxicity [5] 0.273% [at 19 µM] | Potency [6] | cAMP activity change [7] 6.03% [at 18.9 µM, active compounds read high] | activity change, negative = inhibition [9] 4.84% [at 19 µM]

O=C(O)CNCC(=O)O
inactive: activation [1] 0.711% [at 8.39 µM] | activity, negative = inhibition [2] 5.13% [at 8.39 µM] | activity change, negative = cytotoxicity [3] -0.627% [at 8.39 µM] | activity change, negative = cytotoxicity [4] 12.4% [at 8.39 µM] | activation [8] 3.52% [at 8.39 µM] | activity change, negative = cytotoxicity [5] -2.7% [at 8.39 µM] | activation [6] -1.55% [at 8.39 µM] | cAMP activity change [7] 0.505% [at 8.39 µM, active compounds read high] | activity change, negative = inhibition [9] -1.17% [at 8.39 µM] | activity change, negative = cytotoxicity [10] -4.75% [at 8.39 µM]

CCC(C)(C)CC
inactive: Potency [1] | Potency [2] | Potency [3] | Potency [4] | Potency [5]

C[N+](C)(C)CCOC(=O)CCC(=O)OCC[N+](C)(C)C
inactive: Potency [1] | Potency [2] | Potency [3] | Potency [4] | Potency [5] | Potency [6] | Potency [7] | Potency [9]
